Results filed as inconclusive are left out. Calls of active or inactive are those of the source. Unless noted, calls follow the shape of the full dose curve.
Legend:
[1] = Nuclear factor erythroid 2-related factor 2/antioxidant responsive element (Nrf2/ARE) small molecule agonists: qHTS cell viability counter screen in human keratinocytes (AID 1919968; active = well fitted curve in the direction sought with a large enough effect in the repeat runs; an effect the other way counts as inactive or inconclusive; also: nearly all actives have a fitted effect of over 55% in size; also: potency is read from the fitted curve at half-maximal effect)
How it was run: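 Cells of the KeratinoSens line were plated at 1,500 per well and left for 5 h before compound transfer from DMSO stocks. After a 23 h incubation (37 C, 5% CO2), CellTiter-Fluor was added. Signal was taken as fluorescence intensity 1 h later.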

[2] = Nuclear factor erythroid 2-related factor 2/antioxidant responsive element (Nrf2/ARE) small molecule agonists: luciferase reporter gene qHTS assay in human keratinocytes (AID 1919969); also: nearly all actives have a fitted effect of over 35% in size; also: potency is read from the fitted curve at half-maximal effect
[3] = target: Gonadotropin-releasing hormone receptor (Homo sapiens) (UniProt P30968); assay: Human gonadotropin-releasing hormone receptor (GnRHR) small molecule agonists, calcium flux assay in GnRHR-HEK293 cells (AID 1920063); also: nearly all actives have a fitted effect of over 35% in size
How it was run: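 Compounds dissolved in DMSO are pin-transferred onto dye-loaded GnRHR-HEK293 cells, which were seeded 18 h before at 37 C/5% CO2. Calcium signal is read as fluorescence intensity at 1 s intervals for 3 min.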

[4] = target: KiSS-1 receptor (Homo sapiens) (UniProt Q969F8); assay: Human kisspeptin (KISS1R) small molecule agonists, calcium flux assay in KISS1R-HEK293 cells (AID 1920064; active = well fitted curve in the direction sought with a large enough effect in the repeat runs; an effect the other way counts as inactive or inconclusive)
How it was run: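 Cell line: HEK293, stable human KISS1R. Dye loading 1 h at 37 C after 18 h culture. Read: kinetic fluorescence, 480/540 nm, 3 min at 1 s intervals.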

[5] = G protein-coupled receptor (GPCR) small molecule agonists, calcium flux assay: HEK293 wild type cell line counter screen (AID 1920065)
How it was run: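 Tox21 10K compounds, 15 concentrations each in triplicate, pin-transferred in DMSO onto dye-loaded cells; kinetic read at 480/540 nm for 3 min, 1 s intervals.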

[6] = p53 small molecule agonists, cell-based qHTS assay with human liver microsomes (AID 1963577);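 also: p53 response element beta-lactamase reporter cells with liver microsomes plus NADPH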
How it was run: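 In this qHTS, p53 response-element beta-lactamase cells receive test compound together with a microsome/NADPH activating system (0.5 mg/mL final each) and are incubated 16 h at 37 C before LiveBLAzer fluorescence detection.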

[7] = p53 small molecule agonists, cell-based qHTS assay with rat liver microsomes (AID 1963578)
How it was run: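 Agonist mode in p53RE-bla reporter cells, with compounds co-incubated 16 h at 37 C alongside 0.5 mg/mL rat liver microsomes and 0.5 mg/mL NADPH (final), followed by a 2 h LiveBLAzer detection step.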

[8] = p53 small molecule agonists, cell-based qHTS assay with human liver microsomes: qHTS cell viability counter screen (AID 1963579); also: nearly all actives have a fitted effect of over 45% in size
How it was run: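 Metabolically activated exposure: compounds, human liver microsomes and NADPH (0.5 mg/mL final apiece) were added to p53RE-bla cells seeded 5 h earlier, left 16 h at 37 C, and then assessed for viability by CellTiter-Glo luminescence.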

[9] = p53 small molecule agonists, cell-based qHTS assay with rat liver microsomes: qHTS cell viability counter screen (AID 1963580); also: nearly all actives have a fitted effect of over 45% in size
How it was run: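 Cytotoxicity counter screen: intracellular ATP measured by CellTiter-Glo luminescence in the same wells as the beta-lactamase reporter read, on HCT-116 p53RE-bla cells exposed 16 h at 37 C to compounds with rat liver microsomes and NADPH, each 0.5 mg/mL final.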

[10] = target: 5-hydroxytryptamine receptor 2A (Homo sapiens) (UniProt P28223); assay: 5-hydroxytryptamine receptor 2A (HTR2A) small molecule antagonists, cell-based qHTS assay (AID 1963586); also: nearly all actives have a fitted effect of over 45% in size
How it was run: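 CHO cells stably expressing human HTR2A were plated for 18 h at 37 C, then loaded with calcium dye for 1 h. Compounds were preincubated 5 min at room temperature before DOI (4 nM solution) was added. Kinetic fluorescence was read for 3 min.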

[11] = target: 5-hydroxytryptamine receptor 2A (Homo sapiens) (UniProt P28223); assay: 5-hydroxytryptamine receptor 2A (HTR2A) small molecule agonists, cell-based qHTS assay (AID 1963587); also: nearly all actives have a fitted effect of over 30% in size; also: potency is read from the fitted curve at half-maximal effect
How it was run: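 CHO cells stably expressing human HTR2A, plated 18 h, loaded with calcium dye 1 h at 37 C. Agonist mode: compounds added and intracellular calcium fluorescence recorded kinetically for 2 min at 1 sec intervals.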

[12] = target: Muscarinic acetylcholine receptor M1 (Homo sapiens) (UniProt P11229); assay: Cholinergic receptor muscarinic 1 (CHRM1) small molecule agonists, cell-based qHTS assay (AID 1963589); also: nearly all actives have a fitted effect of over 35% in size
How it was run: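 Homogeneous fluorescence calcium flux, agonist mode. Human M1-expressing CHO cells; compound dosed at 15 concentrations, three independent runs; signal sampled every 1 sec.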

[13] = target: Beta-2 adrenergic receptor (Homo sapiens) (UniProt P07550); assay: Adrenergic beta2 receptor (ADRB2) small molecule antagonists, cell-based qHTS assay (AID 1963592); also: series mostly up to about 92 µM; nearly all actives have a fitted effect of over 50% in size
How it was run: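 Assay format: CHO-ADRB2 cells, 18-20hr seeding at 37C/5% CO2, then compound plus 1nM isoproterenol agonist mix for 0.5hr RT. Homogeneous time-resolved fluorescence cAMP detection after 1hr, expressed as 665/615 nm ratio.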

[14] = target: Muscarinic acetylcholine receptor M1 (Homo sapiens) (UniProt P11229); assay: Cholinergic receptor muscarinic 1 (CHRM1) small molecule antagonists, cell-based qHTS assay (AID 1963588); also: nearly all actives have a fitted effect of over 40% in size
How it was run: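 Compounds were tested at 15 concentrations in three independent runs. Dye-loaded CHRM1-CHO cells were exposed 5 min at room temperature before stimulation by acetylcholine added at 50nM. Intracellular calcium was read kinetically on FDSS for 3 min.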

[15] = target: D(2) dopamine receptor (Homo sapiens) (UniProt P14416); assay: Dopamine D2 receptor (DRD2) small molecule antagonists, cell-based qHTS assay (AID 1963595; active = well fitted inhibition curve with a large enough effect in the signal ratio in the repeat runs, with a control signal flat; the % refers to the signal ratio)
How it was run: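 In this cell-based antagonist screen, compounds act for 10 min at room temperature before a 30 min challenge with 12 nM quinpirole and 200 nM NKH477. cAMP is quantified by HTRF competition in DRD2-HEK293 cells containing 0.1 mM Ro20-1724.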

[16] = p53 small molecule agonists, cell-based qHTS assay: qHTS cell viability counter screen (AID 1963581); also: nearly all actives have a fitted effect of over 45% in size
How it was run: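 ATP content measured by luminescence in HCT-116 p53RE-bla cells treated 16 h at 37 C, same wells as the reporter screen.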

[17] = p53 small molecule agonists, cell-based qHTS assay (AID 1963582; active = well fitted activation curve with a large enough effect in the signal ratio in the repeat runs, not every such curve was filed as active; the % refers to the signal ratio)
How it was run: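 16 h compound exposure (37 C) of p53 response element–bla cells, preceded by 5 h recovery at 37 C/5% CO2; read-out via LiveBLAzer B/G FRET substrate, 2 h RT, fluorescence intensity.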

[18] = cAMP Responsive Elements (CRE) small molecule agonists, cell-based qHTS assay (AID 1963590)
How it was run: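 HEK 293T cells stably bearing CRE-bla were plated at 2,000 cells per well and rested 18 h. Compounds, positive controls or DMSO were added for 3 h at 37 C. LiveBLAzer B/G substrate was then loaded for 2 h at room temperature.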

[19] = cAMP Responsive Elements (CRE) small molecule antagonists, cell-based qHTS assay (AID 1963591; active = well fitted inhibition curve with a large enough effect in the signal ratio in the repeat runs, not every such curve was filed as active; the % refers to the signal ratio)
How it was run: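 First, CRE-bla HEK293T cells settled 18 h at 37 C. Next, compound and 0.25 uM final NKH477 were applied for 3 h. Last, LiveBLAzer B/G substrate was loaded for 2 h at room temperature.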

[20] = target: D(2) dopamine receptor (Homo sapiens) (UniProt P14416); assay: Dopamine D2 receptor (DRD2) small molecule agonists, cell-based qHTS assay (AID 1963594); also: nearly all actives have a fitted effect of over 35% in size
How it was run: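 HEK293 cells stably expressing human DRD2, pre-treated with PDE inhibitor Ro20-1724 (0.1 mM final) and compound 10 min at room temperature, then stimulated with NKH477 (200nM […]) for 30 min. cAMP read by HTRF (665/620 nm).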

Measured: Potency

Chain of KiSS-1 receptor (Homo sapiens) (Q969F8 whole entry, looked up): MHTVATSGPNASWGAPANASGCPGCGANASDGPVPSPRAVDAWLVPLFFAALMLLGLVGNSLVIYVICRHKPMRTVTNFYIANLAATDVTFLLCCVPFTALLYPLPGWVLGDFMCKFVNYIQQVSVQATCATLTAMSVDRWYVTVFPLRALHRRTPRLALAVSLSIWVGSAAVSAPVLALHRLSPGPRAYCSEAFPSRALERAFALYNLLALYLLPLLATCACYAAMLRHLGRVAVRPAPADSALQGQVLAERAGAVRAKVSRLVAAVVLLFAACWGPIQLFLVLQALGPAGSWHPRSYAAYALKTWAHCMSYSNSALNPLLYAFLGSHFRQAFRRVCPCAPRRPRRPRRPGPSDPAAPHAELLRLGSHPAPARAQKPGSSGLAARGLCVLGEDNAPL
Chain of Muscarinic acetylcholine receptor M1 (Homo sapiens) (P11229 whole entry, looked up): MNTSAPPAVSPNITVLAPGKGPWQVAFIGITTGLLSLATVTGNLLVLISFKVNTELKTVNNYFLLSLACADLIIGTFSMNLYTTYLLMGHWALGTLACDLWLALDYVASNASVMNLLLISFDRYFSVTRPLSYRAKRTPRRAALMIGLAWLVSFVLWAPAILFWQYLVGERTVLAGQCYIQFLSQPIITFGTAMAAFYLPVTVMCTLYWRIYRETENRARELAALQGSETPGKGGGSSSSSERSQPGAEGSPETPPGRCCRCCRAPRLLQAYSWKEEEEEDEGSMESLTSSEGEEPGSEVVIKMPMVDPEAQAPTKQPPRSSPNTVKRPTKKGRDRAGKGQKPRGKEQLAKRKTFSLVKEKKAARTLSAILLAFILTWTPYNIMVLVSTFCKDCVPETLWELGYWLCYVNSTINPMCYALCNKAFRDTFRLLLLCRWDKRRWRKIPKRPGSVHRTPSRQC
Chain of Gonadotropin-releasing hormone receptor (Homo sapiens) (P30968 whole entry, looked up): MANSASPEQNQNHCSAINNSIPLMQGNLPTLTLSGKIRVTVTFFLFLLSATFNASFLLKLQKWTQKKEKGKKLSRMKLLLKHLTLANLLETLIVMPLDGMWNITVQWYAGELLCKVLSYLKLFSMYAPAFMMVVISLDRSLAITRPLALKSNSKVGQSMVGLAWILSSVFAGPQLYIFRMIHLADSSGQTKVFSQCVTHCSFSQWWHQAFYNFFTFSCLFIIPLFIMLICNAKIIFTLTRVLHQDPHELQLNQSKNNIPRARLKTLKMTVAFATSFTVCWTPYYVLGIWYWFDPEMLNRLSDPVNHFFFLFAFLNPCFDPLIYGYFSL
Chain of D(2) dopamine receptor (Homo sapiens) (P14416 whole entry, looked up): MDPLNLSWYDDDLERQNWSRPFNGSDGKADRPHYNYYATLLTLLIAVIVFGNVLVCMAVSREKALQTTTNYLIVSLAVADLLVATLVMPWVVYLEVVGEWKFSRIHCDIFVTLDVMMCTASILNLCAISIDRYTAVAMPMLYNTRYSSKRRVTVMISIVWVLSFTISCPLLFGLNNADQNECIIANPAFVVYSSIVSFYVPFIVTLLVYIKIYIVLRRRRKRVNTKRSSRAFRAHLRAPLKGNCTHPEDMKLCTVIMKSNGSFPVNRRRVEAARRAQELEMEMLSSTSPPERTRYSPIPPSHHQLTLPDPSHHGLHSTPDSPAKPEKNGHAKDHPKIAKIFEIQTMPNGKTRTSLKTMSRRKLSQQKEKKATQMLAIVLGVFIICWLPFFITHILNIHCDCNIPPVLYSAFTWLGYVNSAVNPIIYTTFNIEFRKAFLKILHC
Chain of Beta-2 adrenergic receptor (Homo sapiens) (P07550 whole entry, looked up): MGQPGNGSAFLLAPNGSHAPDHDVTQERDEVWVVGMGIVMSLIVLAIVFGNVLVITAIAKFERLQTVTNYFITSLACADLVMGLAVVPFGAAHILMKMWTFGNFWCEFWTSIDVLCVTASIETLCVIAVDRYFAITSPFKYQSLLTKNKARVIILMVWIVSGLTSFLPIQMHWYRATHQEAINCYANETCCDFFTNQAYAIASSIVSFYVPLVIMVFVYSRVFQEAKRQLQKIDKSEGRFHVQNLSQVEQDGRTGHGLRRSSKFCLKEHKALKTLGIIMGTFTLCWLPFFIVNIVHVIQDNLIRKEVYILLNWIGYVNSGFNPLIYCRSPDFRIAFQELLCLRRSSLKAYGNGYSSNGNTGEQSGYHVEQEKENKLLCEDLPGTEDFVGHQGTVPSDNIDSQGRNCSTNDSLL
Chain of 5-hydroxytryptamine receptor 2A (Homo sapiens) (P28223 whole entry, looked up): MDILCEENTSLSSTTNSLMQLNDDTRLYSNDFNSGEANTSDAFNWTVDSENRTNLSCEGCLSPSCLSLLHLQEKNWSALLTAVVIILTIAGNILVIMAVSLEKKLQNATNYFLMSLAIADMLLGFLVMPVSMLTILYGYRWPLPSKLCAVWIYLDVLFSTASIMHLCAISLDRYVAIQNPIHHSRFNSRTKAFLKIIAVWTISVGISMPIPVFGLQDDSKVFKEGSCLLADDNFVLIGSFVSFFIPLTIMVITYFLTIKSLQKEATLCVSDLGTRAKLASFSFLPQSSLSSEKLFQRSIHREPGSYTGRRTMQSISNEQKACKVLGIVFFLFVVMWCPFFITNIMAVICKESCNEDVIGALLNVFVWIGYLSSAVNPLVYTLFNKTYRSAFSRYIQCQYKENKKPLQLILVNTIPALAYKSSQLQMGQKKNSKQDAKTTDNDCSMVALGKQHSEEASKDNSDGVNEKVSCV

COc1ccc(C(c2ccc(OC)cc2)C(Cl)(Cl)Cl)cc1
active: [1] 19.2 µM | [2] 27.1 µM
inactive: [3] | [4] | [5] | [6] | [7] | [8] | [9] | [10] | [11] | [12] | [13]

Cn1cc(C2=C(c3cn(C4CCN(Cc5ccccn5)CC4)c4ccccc34)C(=O)NC2=O)c2ccccc21
active: [1] 4.22 µM
inactive: [2] | [3] | [4] | [5] | [6] | [7] | [8] | [9] | [10] | [14] | [12] | [13] | [15]

Clc1cccc(N2CCNCC2)c1
inactive: [1] | [2] | [3] | [4] | [5] | [6] | [7] | [8] | [16] | [17] | [14] | [18] | [19] | [20] | [15]

O=C(Cl)c1ccccc1F
inactive: [1] | [2] | [3] | [4] | [5] | [6] | [7] | [9] | [16] | [17] | [10] | [11] | [14] | [12] | [18] | [19] | [13] | [20] | [15]

FC(F)OC(F)(F)C(F)Cl (configuration not stated)
inactive: [1] | [2] | [3] | [4] | [5] | [6] | [7] | [8] | [9] | [10] | [11] | [12] | [18] | [19] | [13] | [20] | [15]

O=C(CCl)Nc1ccccc1
inactive: [3] | [4] | [5] | [6] | [7] | [8] | [16] | [10] | [11] | [14] | [12] | [19] | [13] | [20] | [15]
active: [1] 21.7 µM | [2] 15.4 µM

CS(=O)(=O)c1ccc(C(=O)C2C(=O)CCCC2=O)c(Cl)c1COCC(F)(F)F
inactive: [1] | [2] | [3] | [4] | [5] | [6] | [7] | [8] | [16] | [17] | [10] | [11] | [14] | [13] | [20] | [15]

C[N+](C)(C)CC1CO1 (configuration not stated)
inactive: [1] | [2] | [3] | [4] | [5] | [6] | [7] | [8] | [16] | [17] | [10] | [11] | [14] | [18] | [19] | [13] | [20] | [15]

Nc1nc(N)nc(N)n1
inactive: [1] | [2] | [3] | [4] | [5] | [6] | [7] | [8] | [10] | [14] | [12] | [18] | [19] | [13] | [20] | [15]

Oc1cccc(-c2ccccc2)c1
inactive: [1] | [2] | [3] | [4] | [5] | [6] | [7] | [8] | [16] | [17] | [10] | [11] | [14] | [12] | [18] | [19] | [13] | [15]

Cc1nnc2n1-c1sc(CCc3ccc(CC(C)C)cc3)cc1C(c1ccccc1Cl)=NC2C (configuration not stated)
inactive: [2] | [3] | [4] | [5] | [6] | [7] | [8] | [9] | [11] | [14] | [12] | [13]
active: [1] 7.5 µM

OC(c1ccc(F)cc1)(c1cncnc1)c1ccccc1Cl (configuration not stated)
inactive: [1] | [2] | [3] | [4] | [5] | [6] | [8] | [9] | [16] | [17] | [10] | [14] | [12] | [18] | [19] | [13] | [20] | [15]

O=C(CBr)Nc1ccc(Cl)cc1C(=O)c1ccccc1F
inactive: [1] | [2] | [3] | [4] | [5] | [6] | [7] | [9] | [10] | [11] | [12] | [18] | [13] | [20]

NC1CCC(CC2CCC(N)CC2)CC1 (configuration not stated)
inactive: [2] | [3] | [4] | [5] | [6] | [8] | [9] | [16] | [17] | [10] | [14] | [12] | [18] | [13] | [20] | [15]
active: [1] 23.9 µM | [11] 19.2 µM

Cc1cccc(OP(=O)(Oc2cccc(C)c2)Oc2cccc(C)c2)c1
inactive: [1] | [2] | [3] | [4] | [5] | [6] | [8] | [9] | [16] | [17] | [10] | [11] | [14] | [12] | [18] | [19] | [20] | [15]

O=C(O)CCCCCCNC1c2ccccc2CCc2ccccc21
inactive: [1] | [2] | [3] | [4] | [5] | [6] | [7] | [9] | [11] | [12] | [18] | [19] | [20]
